# Pf growth 96h: inhibits malaria parasite growth, 96 h; P. falciparum luciferase reporter growth, 96 h; Potency, µM (doses to about 28.7 µM), inactives show at the highest dose activity change, negative = inhibition, usual class: inhibitors; 320,000 tested, 6.9% active; AID 504834; also: potency is read from the fitted curve at half-maximal effect; % is scaled to controls: 0 for no effect and ±100 for the full control effect
#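 Infected RBCs, 2% Hct / 0.05% parasitemia final; luciferase-reporter P. falciparum; cpd 96 h, 37 C, 5% CO2; luciferase detection reagent; luminescence.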
# HCMV antiviral: human cytomegalovirus inhibition; 410,000 tested, 4.5% active; AID 1259415; HFF cells, HCMV-luciferase reporter, 72 h; hits give low values; activity change, negative = inhibition, % at 57.5 µM; in the data active = activity change below about -60%; inconclusive = no clear call, values can overlap the other calls; inactive = above about -39%; also: % is scaled to controls: 0 for no effect and ±100 for the full control effect
#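 Cell-based, HFFs, 1000 cells/well, 16 h 37C; cpds in DMSO + HCMV-luc, MOI 1 PFU/cell; 72 h 37C; OneGlo luminescence after 5 min RT; norm. to buffer vs Salinomycin 10uM.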
# Shiga toxin inh: blocks Shiga toxin action in Vero cells; Vero cells, Shiga toxin protein synthesis inhibition reporter; inhibition, % at 38.7 µM; 290,000 tested, 9.2% active; AID 2315; in the data active = inhibition mostly above about 28%, no sharp cut-off; inactive = mostly below about 43%; also: 0% is about no effect
# CHX counter: affects cycloheximide protein synthesis inhibition readout, counter-screen | cell reporter, cycloheximide protein synthesis inhibition counterscreen | max response, % | 300,000 tested, 12% active; in the data active = max response mostly above about 13%, no sharp cut-off; inactive = mostly below about 14%; also: read at 38.3 µM for the half of the compounds with a filed dose; 0% is about no effect
# Pf growth 48h: inhibits P. falciparum growth in the first generation, 48 h | P. falciparum luciferase growth in erythrocytes, 48 h | 310,000 tested, 5.9% active | AID 504832 | Potency, µM (doses to about 28.7 µM), for the others: at the highest dose activity change, negative = inhibition, most hits filed as inhibitors; also: potency is read from the fitted curve at half-maximal effect; % is scaled to controls: 0 for no effect and ±100 for the full control effect
#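 In quantitative HTS format, infected erythrocytes bearing luciferase-reporter parasites were treated for a single generation at 37 C. Luminescence after adding detection reagent served as the growth measure.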
# * marks the source's active call; other numbers are inactive results; i = inactive; ? = inconclusive; . = no result given; [ ] = another dose, or the depositor's remark. Hits are enriched below; roughly 20% of the tested compounds scored in any of these assays. Unless noted, calls follow the shape of the dose curve; as a rule, active = well fitted inhibition curve with a large enough effect; inconclusive = small, poorly fitted or top-dose-only effect, or another doubt; inactive = no such curve, though single readings can be large or run the other way.
SMILES,Pf growth 96h,HCMV antiviral,Shiga toxin inh,CHX counter,Pf growth 48h
Cc1nn(C)c(C)c1S(=O)(=O)N1CCC(C(=O)NCCC2=CCCCC2)CC1,9.2%,?,-23.1,-7.6,.
COc1cccc(C2N(c3ccc(Cl)cc3)C(=O)C3CCCN32)c1 (centres undefined),5.22µM*,24.3,-3.0,-1.5,-3.1%
c1nc(NCCN2CCOCC2)c2sc3nc(N4CCOCC4)c4c(c3c2n1)CCC4,.,-6.6,-3.7,-3.8,7.38µM*
Cn1c(=S)c2[nH]c(SCCN)nc2n(C)c1=O,.,-6.3,.,.,.
Cc1ccc(CCNS(=O)(=O)c2ccc3c(c2)CC(C)N3C(=O)C2CCC2)cc1 (centres undefined),.,0.6,.,.,.
O=C(NCC1CCCO1)c1nn2cccnc2c1Cl (centres undefined),2.9%,89.0,28.5*,24.0*,65.3%
CC(C)(C)c1cnnn1-c1ccc(NC(=O)c2ccc(Br)o2)cc1,261.5%,-21.3,-24.7,-1.9,10.4µM*
Cc1cccc(NC(=O)COc2ccccc2)c1,6.5%,8.3,128.9*,33.4*,44.7%
O=c1cc(CN2CCN(c3ccccc3)CC2)c2c(ccc3ccccc32)o1,10.4µM*,-24.8,-4.6,-2.2,13.1µM*
O=C(Cc1ccc(Cl)cc1)NCc1ccccc1Cl,11.7%,10.6,115.4,49.5*,118.9%
Cc1nn(-c2ccccc2)c2sc(C(=O)O)cc12,.,28.0,-1.9,-0.5,25.2%
CC(=O)Nc1ccc(NC(=S)NC(=O)/C=C/c2ccco2)cc1,?,14.8,.,-3.7,0.9%
CC(NC(=O)c1cnc2ccccc2n1)c1ccccc1 (centres undefined),-27.9%,26.5,41.2,23.3*,?
CCOc1c(Cl)cc(CNC(C)(C)CC(C)(C)C)cc1OC,.,-10.9,-6.3,1.8,10.4µM*
Nc1ccc2nc(CCCCCCCCc3nc4ccc(N)cc4[nH]3)[nH]c2c1,6.2%,-13.9,-14.0,-1.3,7.38µM*
CCn1c(SCC(=O)NNC(=O)Cc2ccccc2)nnc1-c1ccncc1,0.329µM*,-34.9,-4.7,-3.5,1.47µM*
CN(C(=O)c1ccc(NC(=O)C2CCCN(C(=O)OC(C)(C)C)C2)cc1)C1CCCCC1 (centres undefined),.,-22.2,.,.,.
CCc1ccc(S(=O)(=O)Nc2ccc(O)c3ccccc23)cc1,8.5%,?,-3.1,-3.4,9.28µM*
COc1ccc(C(=O)CC(=O)c2ccccc2)cc1,.,37.8,.,.,.
Cc1cc(NC(=O)CCC(=O)N(CC(=O)NC2CCCC2)c2ccc(C)c(F)c2)no1,-4.7%,1.7,-5.4,-2.8,-16.8%
CCC(C)(C)NC(=O)C(c1cccn1C)N(C(=O)Cn1nnc2ccccc21)c1ccc(OC)cc1OC (centres undefined),5.7%,14.6,13.3,5.3,8.28µM*
CCN1/C(=C\C(=S)Nc2ccccc2)Sc2ccccc21,23.6%,-60.9*,56.3*,30.8*,-3.0%
CCOc1cc(N2CCOCC2)c(OCC)cc1NC(=O)c1c(-c2ccccc2)noc1C,?,62.7,.,.,?
COc1ccccc1Cc1nc(-c2ccc(Br)o2)no1,-4.5%,72.5,77.8,33.9*,.
CCn1ncc(Br)c1C(=O)Nc1ccc(F)cc1F,13.2%,?,4.7,4.2,5.9%
SMILES,Pf growth 96h,HCMV antiviral,Shiga toxin inh,CHX counter,Pf growth 48h
COc1ccc(OC2OC3COC(C)(C)OC3C(O)C2NC(C)=O)cc1 (centres undefined),-5.1%,24.8,-5.1,-2.4,3.5%
CCC(=O)N(CCC(c1ccc(C)cc1)c1ccco1)Cc1ccco1 (centres undefined),?,-33.4,16.4,9.3,2.33µM*
CCC1Oc2ccccc2N(CC(=O)NCCCN2CCN(c3ccc(OC)cc3)CC2)C1=O (centres undefined),?,0.0,-7.5,-1.6,0.6%
CCCC1(c2ccccc2)NC(=O)N(CC(=O)N2CC(=O)Nc3ccccc32)C1=O (centres undefined),?,4.7,.,.,2.94µM*
Cc1cccc(C)c1NC(=O)C(=O)c1cn(C)c2ccccc12,19.2%,-17.4,26.1,10.0,-5.4%
COc1cc([N+](=O)[O-])ccc1NC(=O)Cc1ccc(F)cc1,57.9%,-6.8,2.3,1.2,12.1%
S=C(NCc1ccccc1)Nc1ccc(Cl)cc1,20.1%,-11.8,22.6,13.2,-4.6%
O=C(NCC1COCCO1)c1ccc2nc(Cc3cccc(Cl)c3)oc2c1 (centres undefined),?,92.8,51.8*,51.2*,1.2%
CC(NC(=O)c1ccco1)C1COc2ccccc2O1 (centres undefined),10.4µM*,60.2,-12.7,-3.8,.
Cn1c(=O)c2ncn(CC(=O)Nc3cccc(-c4nc5ccccc5s4)c3)c2n(C)c1=O,31.0%,10.6,118.0*,53.5*,171.4%
O=C(c1ccc2c(c1)OCO2)C1CCCN(C(=O)NCc2ccccc2)C1 (centres undefined),?,?,7.2,6.5,4.5%
CC(C(=O)Nc1ccccc1-c1ccccc1)N(C)Cc1nc2ccccc2c(=O)[nH]1 (centres undefined),?,-29.1,3.5,0.2,-17.0%
CC1CCCC(C)N1CC(O)COc1c(F)cc(Br)cc1F (centres undefined),?,-23.4,8.8,4.6,10.4µM*
CCCC(=O)NC(=S)Nc1ccc(S(=O)(=O)N2CCc3ccccc32)cc1,.,-23.9,.,.,.
Cc1cc(/C=C\c2ccccc2)nc2ccccc12,1.9%,100.8,119.5*,30.3*,30.1%
O=C(COC(=O)c1ccc(O)cc1)Nc1ccc(Cl)cc1,-4.1%,20.5,52.3,31.5*,?
Cc1cc(NC(=O)c2cccc([N+](=O)[O-])c2)no1,16.3%,1.7,29.2,-2.1,12.7%
COc1ccc(/C=C/c2ccc(=O)n(Cc3ccccc3)n2)cc1,?,-8.3,25.3,15.7,?
Nc1ccc2nc(COc3ccccc3)[nH]c2c1,7.38µM*,-6.0,4.1,9.9*,49.0%
Cc1ccc(CN2CCN(Cc3c(C)nn(C(C)C)c3C)CC2CCO)o1 (centres undefined),1.7%,-98.6*,18.3,-3.1,0.8%
CCOC(=O)c1c(C)oc2nc(C)nc(NCCCN3CCN(c4ccccc4OC)CC3)c12,.,5.8,.,.,.
COC(=O)c1cc(C(=O)Nc2ccc(S(=O)(=O)NC(C)(C)C)cc2)cc([N+](=O)[O-])c1,2.62µM*,105.2,8.0,-1.0,?
O=C(O)/C(=C\c1cccc(OCc2ccccc2)c1)c1ccc(F)cc1,1.2%,-19.7,-1.0,-3.8,-2.6%
O=C1C=CCCC1,57.6%,8.1,.,.,34.7%
C#Cc1ccc([C@@H]2C=C(C(=O)OCC=C)O[C@H](OCC)[C@H]2CCCO)cc1,2.33µM*,0.4,-10.2,-1.3,?
SMILES,Pf growth 96h,HCMV antiviral,Shiga toxin inh,CHX counter,Pf growth 48h
Cc1ccc2c(c1)NC(=O)c1cccnc1N2,i,2.2,96.7,50.5*,215.1%
COc1cccc(C(=O)NCCc2csc3nc(-c4ccccc4F)nn23)c1OC,.,7.2,.,.,.
COc1cc(C(=S)N2CCCCC2)ccc1OCC(=O)N1CCCC1,?,56.0,8.6,2.9,4.8%
COc1ccc(C(=O)c2ccc(CC#N)s2)cc1,23.6%,30.9,67.8*,23.9*,57.7%
Cc1cc2c(nc1C)CCCN2C[C@@H](C)O/N=C1/[C@H]2CCn3c(=O)n(-c4ccccc4)c(=O)n3[C@H]2[C@H](O)[C@@H]2O[C@H]12,13.1µM*,.,-8.0,-3.3,?
C/C(CC(=O)Nc1ccc(N(C)C)cc1)=N\NC(=O)c1ccc([N+](=O)[O-])cc1Cl,5.8%,-29.1,26.9,17.5,-3.5%
CCOC(=O)COc1ccc2cc(C(=O)OCC)c(=O)oc2c1,79.0%,9.1,27.2,-4.0,?
O=C(Nc1nnc(C(F)(F)F)s1)c1cccnc1,.,73.7,64.8*,39.0*,113.3%
COCCCNC(=O)CSc1nc2c(sc3ccccc32)c(=O)n1CCCC(=O)NCCOC,.,-23.1,.,.,.
C/C(=N\Nc1cc(Cl)nc(C)n1)c1ccc(Cl)c(Cl)c1,-0.7%,-27.7,-1.1,-3.2,?
Cc1ccc(O)c(/C=N/NC(=O)c2[nH]ncc2Br)c1,?,47.2,58.6*,34.0*,-63.3%
